Inhibition data for 7 compounds are collected here from ChEMBL document CHEMBL1961873, “Compounds: GSK PKIS; Assays: Nanosyn kinase panel” (2012).

Test [1] deals with Calcium/calmodulin-dependent protein kinase type II subunit alpha (Homo sapiens) (UniProt Q9UQM7). The note with it: at 1 µM.
Test [2] deals with Calcium/calmodulin-dependent protein kinase type II subunit delta (Homo sapiens) (UniProt Q13557). The note with it: at 0.1 µM.
Test [3] has the same target. The note with it: at 1 µM.
For test [4], the target named is T1, Calcium/calmodulin-dependent protein kinase type IV (Homo sapiens) (UniProt Q16566).
T1 sequence (whole entry): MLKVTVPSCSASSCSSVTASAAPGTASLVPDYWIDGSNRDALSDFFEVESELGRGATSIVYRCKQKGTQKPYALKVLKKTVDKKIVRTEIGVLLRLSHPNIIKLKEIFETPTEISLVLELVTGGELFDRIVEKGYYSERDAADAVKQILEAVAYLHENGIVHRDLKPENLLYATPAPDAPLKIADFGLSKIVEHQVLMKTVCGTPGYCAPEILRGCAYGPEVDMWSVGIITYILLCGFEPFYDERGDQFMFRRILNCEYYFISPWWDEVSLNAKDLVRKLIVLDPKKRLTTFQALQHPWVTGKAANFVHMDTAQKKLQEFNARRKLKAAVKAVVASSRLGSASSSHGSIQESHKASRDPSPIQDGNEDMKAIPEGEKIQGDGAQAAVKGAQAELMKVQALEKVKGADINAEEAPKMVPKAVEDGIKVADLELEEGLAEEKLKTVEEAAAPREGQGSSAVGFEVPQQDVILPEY
The settings on record: at 0.1 µM.

In test [5] the target is T1, Calcium/calmodulin-dependent protein kinase type IV (Homo sapiens). The settings on record: at 1 µM.
The target in test [6] is T2, Serine/threonine-protein kinase Chk1 (Homo sapiens) (UniProt O14757).
T2 sequence (whole entry): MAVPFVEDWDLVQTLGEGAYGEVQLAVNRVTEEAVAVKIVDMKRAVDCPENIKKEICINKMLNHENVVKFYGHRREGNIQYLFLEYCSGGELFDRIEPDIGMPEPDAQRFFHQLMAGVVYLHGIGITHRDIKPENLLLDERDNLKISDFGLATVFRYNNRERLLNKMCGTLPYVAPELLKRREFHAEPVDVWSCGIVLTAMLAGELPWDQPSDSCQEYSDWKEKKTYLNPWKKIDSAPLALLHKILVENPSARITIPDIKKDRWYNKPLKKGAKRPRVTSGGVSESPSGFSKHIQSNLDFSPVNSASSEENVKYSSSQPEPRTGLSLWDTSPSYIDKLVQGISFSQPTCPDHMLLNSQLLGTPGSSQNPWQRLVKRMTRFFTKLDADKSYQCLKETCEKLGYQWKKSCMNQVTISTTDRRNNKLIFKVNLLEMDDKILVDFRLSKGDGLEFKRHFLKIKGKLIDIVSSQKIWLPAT
The note with it: at 0.1 µM.

The target in test [7] is T2, Serine/threonine-protein kinase Chk1 (Homo sapiens). The note with it: at 1 µM.
For test [8], the target named is Serine/threonine-protein kinase Chk2 (Homo sapiens) (UniProt O96017). The note with it: at 0.1 µM.
For test [9] the target is unchanged. The settings on record: at 1 µM.
Test [10] deals with Death-associated protein kinase 1 (Homo sapiens) (UniProt P53355). The settings on record: at 0.1 µM.
Test [11] has the same target. The settings on record: at 1 µM.
Test [12] concerns the target T3, Serine/threonine-protein kinase DCLK2 (Homo sapiens) (UniProt Q8N568).
T3 sequence (whole entry): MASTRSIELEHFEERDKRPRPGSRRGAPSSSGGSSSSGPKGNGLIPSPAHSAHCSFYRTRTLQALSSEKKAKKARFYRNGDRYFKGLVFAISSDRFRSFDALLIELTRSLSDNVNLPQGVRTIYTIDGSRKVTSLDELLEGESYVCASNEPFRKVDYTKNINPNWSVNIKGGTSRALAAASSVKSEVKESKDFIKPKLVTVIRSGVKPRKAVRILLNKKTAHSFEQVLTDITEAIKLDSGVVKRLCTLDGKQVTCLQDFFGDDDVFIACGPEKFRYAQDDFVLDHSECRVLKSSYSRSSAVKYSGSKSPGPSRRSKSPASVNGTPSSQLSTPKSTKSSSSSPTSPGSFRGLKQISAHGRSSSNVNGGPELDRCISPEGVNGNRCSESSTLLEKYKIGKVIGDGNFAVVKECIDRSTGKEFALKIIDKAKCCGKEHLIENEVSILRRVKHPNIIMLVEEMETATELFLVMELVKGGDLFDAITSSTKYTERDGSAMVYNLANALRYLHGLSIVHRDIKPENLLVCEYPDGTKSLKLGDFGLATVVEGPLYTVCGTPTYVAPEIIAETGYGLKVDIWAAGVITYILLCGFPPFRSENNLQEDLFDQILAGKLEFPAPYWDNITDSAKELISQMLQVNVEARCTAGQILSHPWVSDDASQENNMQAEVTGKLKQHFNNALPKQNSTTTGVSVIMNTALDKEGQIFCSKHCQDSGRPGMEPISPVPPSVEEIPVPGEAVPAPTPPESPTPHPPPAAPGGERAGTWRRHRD
The note with it: at 0.1 µM.

Test [13] concerns the target T3, Serine/threonine-protein kinase DCLK2 (Homo sapiens). The note with it: at 1 µM.
Test [14] concerns the target MAP kinase-activated protein kinase 2 (Homo sapiens) (UniProt P49137). The settings on record: at 0.1 µM.
The target is the same in test [15]. The note with it: at 1 µM.
Test [16] has as its target MAP kinase-activated protein kinase 3 (Homo sapiens) (UniProt Q16644). The settings on record: at 0.1 µM.
Test [17] has the same target. The settings on record: at 1 µM.
Test [18] concerns the target Serine/threonine-protein kinase MARK1 (Homo sapiens) (UniProt Q9P0L2). The settings on record: at 0.1 µM.
The target is the same in test [19]. The settings on record: at 1 µM.
The target of test [20] is MAP/microtubule affinity-regulating kinase 3 (Homo sapiens) (UniProt P27448). The note with it: at 0.1 µM.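 Note: mean percent inhibition of MARK3 kinase activity, measured within the GSK PKIS screening panel.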
MAP/microtubule affinity-regulating kinase 3 (Homo sapiens), sequence (P27448 whole entry, looked up): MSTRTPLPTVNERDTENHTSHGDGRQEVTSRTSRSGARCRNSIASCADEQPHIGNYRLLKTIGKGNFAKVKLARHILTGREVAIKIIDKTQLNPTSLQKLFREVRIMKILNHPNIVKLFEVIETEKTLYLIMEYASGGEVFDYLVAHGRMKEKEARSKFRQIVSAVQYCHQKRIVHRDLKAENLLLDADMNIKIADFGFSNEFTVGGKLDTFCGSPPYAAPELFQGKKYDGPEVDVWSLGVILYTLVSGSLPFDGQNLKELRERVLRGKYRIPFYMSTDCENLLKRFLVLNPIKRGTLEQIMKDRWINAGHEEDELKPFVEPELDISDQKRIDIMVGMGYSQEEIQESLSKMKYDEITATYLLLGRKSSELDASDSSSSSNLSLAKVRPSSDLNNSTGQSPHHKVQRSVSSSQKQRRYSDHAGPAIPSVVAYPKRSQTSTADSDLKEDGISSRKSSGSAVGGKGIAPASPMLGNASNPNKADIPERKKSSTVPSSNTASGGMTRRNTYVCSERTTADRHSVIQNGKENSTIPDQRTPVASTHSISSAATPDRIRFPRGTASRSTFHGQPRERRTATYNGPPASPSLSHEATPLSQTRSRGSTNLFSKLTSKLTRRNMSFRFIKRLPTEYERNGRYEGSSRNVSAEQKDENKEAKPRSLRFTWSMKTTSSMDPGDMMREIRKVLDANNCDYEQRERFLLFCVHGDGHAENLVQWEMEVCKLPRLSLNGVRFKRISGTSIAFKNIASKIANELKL

Death-associated protein kinase 1 (Homo sapiens), sequence (P53355 whole entry, looked up): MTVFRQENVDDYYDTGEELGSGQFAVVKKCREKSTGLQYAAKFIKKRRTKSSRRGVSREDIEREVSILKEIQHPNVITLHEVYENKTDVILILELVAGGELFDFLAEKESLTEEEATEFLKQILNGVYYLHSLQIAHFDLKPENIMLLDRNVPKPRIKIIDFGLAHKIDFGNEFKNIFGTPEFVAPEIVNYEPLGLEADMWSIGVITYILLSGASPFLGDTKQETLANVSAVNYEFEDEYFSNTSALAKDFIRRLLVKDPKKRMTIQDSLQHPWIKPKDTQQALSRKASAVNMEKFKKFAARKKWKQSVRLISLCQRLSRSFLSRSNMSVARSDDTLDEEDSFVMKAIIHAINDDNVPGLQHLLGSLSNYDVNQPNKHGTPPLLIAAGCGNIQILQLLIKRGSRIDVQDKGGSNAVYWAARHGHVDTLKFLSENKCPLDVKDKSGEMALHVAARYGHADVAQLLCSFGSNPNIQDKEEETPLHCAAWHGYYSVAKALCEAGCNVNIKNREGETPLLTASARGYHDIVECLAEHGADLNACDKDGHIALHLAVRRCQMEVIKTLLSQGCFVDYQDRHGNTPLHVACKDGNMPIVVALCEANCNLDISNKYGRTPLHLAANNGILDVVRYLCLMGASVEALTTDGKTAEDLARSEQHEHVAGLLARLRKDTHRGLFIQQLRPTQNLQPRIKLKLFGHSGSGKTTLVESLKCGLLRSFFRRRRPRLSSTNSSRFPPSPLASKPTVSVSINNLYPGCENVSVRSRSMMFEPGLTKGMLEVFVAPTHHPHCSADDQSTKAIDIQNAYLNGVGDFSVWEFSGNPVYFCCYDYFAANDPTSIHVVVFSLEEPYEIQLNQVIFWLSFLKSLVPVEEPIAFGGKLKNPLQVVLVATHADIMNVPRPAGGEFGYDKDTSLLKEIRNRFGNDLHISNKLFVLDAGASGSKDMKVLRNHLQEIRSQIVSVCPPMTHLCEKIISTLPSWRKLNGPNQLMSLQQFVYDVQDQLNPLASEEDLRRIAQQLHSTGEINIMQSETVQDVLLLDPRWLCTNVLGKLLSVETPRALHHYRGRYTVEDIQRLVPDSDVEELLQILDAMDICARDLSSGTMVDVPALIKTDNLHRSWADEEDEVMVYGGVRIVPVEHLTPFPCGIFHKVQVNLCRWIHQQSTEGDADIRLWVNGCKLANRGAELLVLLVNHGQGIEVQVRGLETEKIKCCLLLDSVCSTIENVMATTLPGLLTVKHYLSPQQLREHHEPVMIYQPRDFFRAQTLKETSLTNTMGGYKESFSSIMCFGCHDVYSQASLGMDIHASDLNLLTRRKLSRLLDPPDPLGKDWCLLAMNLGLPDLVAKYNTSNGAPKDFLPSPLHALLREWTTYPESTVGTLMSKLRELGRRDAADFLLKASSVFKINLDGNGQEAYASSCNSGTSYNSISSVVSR
Calcium/calmodulin-dependent protein kinase type II subunit alpha (Homo sapiens), sequence (Q9UQM7 whole entry): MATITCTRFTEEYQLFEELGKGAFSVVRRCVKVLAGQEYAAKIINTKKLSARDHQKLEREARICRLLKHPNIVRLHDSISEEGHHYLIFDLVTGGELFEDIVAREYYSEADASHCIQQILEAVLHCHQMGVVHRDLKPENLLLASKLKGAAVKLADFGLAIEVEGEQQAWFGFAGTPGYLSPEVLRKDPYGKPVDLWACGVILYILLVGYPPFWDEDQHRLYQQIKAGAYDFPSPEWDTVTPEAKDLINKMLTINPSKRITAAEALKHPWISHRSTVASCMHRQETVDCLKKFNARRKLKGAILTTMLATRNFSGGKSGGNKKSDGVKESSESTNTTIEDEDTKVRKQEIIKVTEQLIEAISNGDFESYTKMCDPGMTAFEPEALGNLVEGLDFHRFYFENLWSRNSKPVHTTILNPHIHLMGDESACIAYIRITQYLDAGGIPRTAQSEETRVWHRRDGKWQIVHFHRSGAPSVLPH
MAP kinase-activated protein kinase 2 (Homo sapiens), sequence (P49137 whole entry, looked up): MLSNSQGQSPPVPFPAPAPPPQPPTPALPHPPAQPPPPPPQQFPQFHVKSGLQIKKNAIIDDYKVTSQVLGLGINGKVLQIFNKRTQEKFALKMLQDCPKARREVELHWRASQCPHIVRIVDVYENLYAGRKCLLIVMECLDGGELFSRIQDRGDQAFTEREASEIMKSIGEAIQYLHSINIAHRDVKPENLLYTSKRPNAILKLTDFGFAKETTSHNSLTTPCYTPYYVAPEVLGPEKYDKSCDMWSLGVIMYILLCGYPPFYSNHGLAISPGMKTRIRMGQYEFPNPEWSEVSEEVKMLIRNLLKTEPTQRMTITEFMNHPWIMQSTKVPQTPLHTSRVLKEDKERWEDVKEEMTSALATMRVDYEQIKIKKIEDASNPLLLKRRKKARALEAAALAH
Serine/threonine-protein kinase Chk2 (Homo sapiens), sequence (O96017 whole entry): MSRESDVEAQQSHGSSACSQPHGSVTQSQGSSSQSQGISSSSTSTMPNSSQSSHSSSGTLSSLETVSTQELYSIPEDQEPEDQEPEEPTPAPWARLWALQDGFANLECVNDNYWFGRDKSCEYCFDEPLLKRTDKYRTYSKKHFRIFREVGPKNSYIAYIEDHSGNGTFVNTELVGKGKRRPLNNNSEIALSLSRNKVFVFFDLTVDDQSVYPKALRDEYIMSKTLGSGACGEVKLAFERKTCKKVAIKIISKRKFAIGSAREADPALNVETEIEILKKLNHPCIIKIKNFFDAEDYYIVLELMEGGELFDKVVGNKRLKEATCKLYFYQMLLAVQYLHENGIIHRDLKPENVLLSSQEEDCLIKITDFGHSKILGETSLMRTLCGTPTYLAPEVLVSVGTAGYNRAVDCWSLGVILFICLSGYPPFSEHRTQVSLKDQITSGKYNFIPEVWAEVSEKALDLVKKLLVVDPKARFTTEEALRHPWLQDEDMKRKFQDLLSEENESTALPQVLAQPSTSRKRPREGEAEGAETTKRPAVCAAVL
Serine/threonine-protein kinase MARK1 (Homo sapiens), sequence (Q9P0L2 whole entry, looked up): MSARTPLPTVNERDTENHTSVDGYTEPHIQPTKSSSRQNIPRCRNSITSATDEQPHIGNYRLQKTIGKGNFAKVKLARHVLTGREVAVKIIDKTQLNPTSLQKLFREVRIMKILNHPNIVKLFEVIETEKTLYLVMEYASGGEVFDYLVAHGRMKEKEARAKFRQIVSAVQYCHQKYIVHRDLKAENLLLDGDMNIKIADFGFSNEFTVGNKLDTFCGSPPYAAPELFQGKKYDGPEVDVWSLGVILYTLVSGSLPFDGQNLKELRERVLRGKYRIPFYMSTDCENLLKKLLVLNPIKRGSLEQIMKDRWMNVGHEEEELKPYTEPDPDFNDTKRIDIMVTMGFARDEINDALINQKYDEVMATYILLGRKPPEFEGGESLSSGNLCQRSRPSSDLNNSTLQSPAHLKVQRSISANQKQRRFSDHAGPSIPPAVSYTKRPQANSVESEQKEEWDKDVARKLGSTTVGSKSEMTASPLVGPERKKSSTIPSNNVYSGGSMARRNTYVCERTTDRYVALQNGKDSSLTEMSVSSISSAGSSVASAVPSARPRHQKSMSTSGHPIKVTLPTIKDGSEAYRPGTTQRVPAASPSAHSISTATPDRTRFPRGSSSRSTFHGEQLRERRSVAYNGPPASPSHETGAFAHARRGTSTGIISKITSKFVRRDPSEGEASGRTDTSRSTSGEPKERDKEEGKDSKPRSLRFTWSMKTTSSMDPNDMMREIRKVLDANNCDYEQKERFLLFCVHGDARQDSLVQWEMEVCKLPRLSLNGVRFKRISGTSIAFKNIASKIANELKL
Calcium/calmodulin-dependent protein kinase type II subunit delta (Homo sapiens), sequence (Q13557 whole entry): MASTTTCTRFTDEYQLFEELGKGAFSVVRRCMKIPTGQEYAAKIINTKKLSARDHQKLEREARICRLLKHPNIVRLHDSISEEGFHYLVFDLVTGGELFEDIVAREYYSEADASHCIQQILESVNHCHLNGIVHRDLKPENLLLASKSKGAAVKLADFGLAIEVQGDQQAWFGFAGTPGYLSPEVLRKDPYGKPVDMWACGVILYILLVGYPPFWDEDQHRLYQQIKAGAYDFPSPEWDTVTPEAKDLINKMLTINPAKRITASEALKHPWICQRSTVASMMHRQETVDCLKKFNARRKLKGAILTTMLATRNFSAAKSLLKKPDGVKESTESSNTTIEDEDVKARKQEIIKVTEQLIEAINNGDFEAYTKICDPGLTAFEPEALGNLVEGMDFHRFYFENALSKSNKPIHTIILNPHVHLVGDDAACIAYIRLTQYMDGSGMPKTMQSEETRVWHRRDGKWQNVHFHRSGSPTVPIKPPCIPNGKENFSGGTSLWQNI

For orientation: inhibition means the relative decrease from the control value, in per cent. Consider `N#Cc1cccc(Nc2nccc(-c3cnn4ncccc34)n2)c1`, for which the inhibition was 35.4% in [1]; 17.8% in test [2]; 63.4% in [3]; -1.28% in test [4]; -0.33% in [5]; 3% in test [6]. The inhibition came to 3.73% in test [7]; 3.25% in [8]; 10.6% in test [9]; 3.73% in test [10]; 3.93% in test [11]; 2.04% in test [12]. Besides, the inhibition came to 0.56% in [13]; 2.34% in test [14]; 1.6% in test [15]; 2.17% in [16]; 5% in test [17]; 6.5% in [18]. In addition, the inhibition turned out to be 15.2% in test [19] and 2.34% in [20].
For the compound `CC(C)c1ccc(Nc2nccc(-c3cnn4ncccc34)n2)cc1`, the inhibition in [1] was 4.19%; in [2], 2.72%; in test [3], 8.29%; in [4] it was 1.15%; in test [5], 2.83%; in test [6], -1.58%. Also, the inhibition in [7] was -2.41%; in [8] it was 1.57%; in test [9] it was 3.38%; in test [10], -1.79%; in [11], -2.33%; in test [12], 0.5%. Further, the inhibition in test [13] is -1.7%; in [14] it was 0.86%; in test [15] it was 0.39%; in [16], 3.55%; in test [17] it was 6.14%; in test [18] it was 0.51%. Besides, the inhibition in test [19] was 4.24%; in [20], 2.56%.
Regarding `CS(=O)(=O)Nc1cccc(-c2ccc3c(NC(=O)C4CC4)n[nH]c3c2)c1`, the inhibition in [1] turned out to be 2.85%; in test [2] it was 3.31%; in [3], 3%; in test [4], 1.21%; in test [5] it was 0.65%; in test [6], 1.78%. Also, the inhibition in test [7] was found to be 1.91%; in test [8], 0.51%; in [9] it was 0.84%; in [10] it was 1.43%; in test [11], 3.29%; in [12] it was 2.43%. The inhibition in test [13] is 1.35%; in test [14], 0.07%; in test [15] it was 0.38%; in test [16], -0.07%; in [17], 0.93%; in test [18], 0.98%. For the same compound, the inhibition in test [19] came out at 3.49%; in test [20] it was 1.49%.
As for `COc1cc2ncnc(Nc3ccc(C)c(O)c3)c2cc1OC`, the inhibition in [1] was 2.74%; in test [2], 2.6%; in [3], 3.68%; in test [4] it was -1.73%; in [5], -3.77%; in [6], 4.63%. Also, the inhibition in [7] came to 4%; in test [8], 5.03%; in [9], 25.5%; in test [10] it was 6.4%; in [11] it was 6.25%; in test [12] it was 2.8%. The inhibition in test [13] amounted to 0.34%; in test [14], 3.52%; in test [15] it was 3.42%; in test [16], 5.93%; in [17] it was 7.13%; in test [18], 4.14%. The inhibition in [19] worked out at 7.86%; in test [20] it was 4.06%.
Consider `NS(=O)(=O)c1ccc(Nc2cc(-c3cccc(O)c3)n[nH]2)cc1`, for which the inhibition is 5.49% in test [1]; 5.13% in test [2]; 6.02% in test [3]; 0.32% in [4]; -1.03% in [5]; 5.99% in test [6]. Also, the inhibition was determined as 8.68% in test [7]; 3.04% in [8]; 6.54% in test [9]; 7.24% in test [10]; 8.63% in [11]; 0.84% in test [12]. In addition, the inhibition in test [13] was found to be 0.2%; in test [14], 1.88%; in test [15] it was 2.79%; in test [16], 4.03%; in test [17] it was 4.03%; in [18], 5.12%. The inhibition in [19] worked out at 11.5%; in test [20] it was 5.96%.
Turning to `CN(C)c1cc2c(Nc3ccc4c(cnn4Cc4ccccc4)c3)ncnc2cn1`, the inhibition in [1] stood at 2.41%; in [2] it was 2.28%; in test [3], 2.7%; in test [4], 1.84%; in [5], 0.37%; in [6], 2.49%. The inhibition in test [7] amounted to 5.16%; in test [8], 3.91%; in test [9] it was 17.9%; in [10], 2.91%; in test [11], 4%; in test [12], 0.57%. The inhibition was -0.18% in test [13]; 1.53% in test [14]; 1.29% in test [15]; 2.73% in [16]; 2.81% in test [17]; 2.96% in [18]. The inhibition in test [19] is 3.22%; in [20], 0.52%.
On to `COc1cc2ncn(-c3cc(OCc4ccccc4S(C)(=O)=O)c(C#N)s3)c2cc1OC`, for which the inhibition in test [1] was 29.9%; in test [2], 18.3%; in test [3], 62.8%; in test [4], 1.21%; in test [5] it was 1.69%; in [6], 5.49%. In addition, the inhibition in test [7] is 23.3%; in test [8], 10%; in test [9], 43%; in test [10] it was 3.5%; in test [11], 6.48%; in test [12], 1.77%. The inhibition in [13] was determined as 0.47%; in test [14] it was 1.6%; in [15] it was 1.54%; in test [16] it was 3.38%; in test [17] it was 4.59%; in test [18] it was 36.9%. The results for the inhibition in test [19] and in [20] were 80% and 49.6%, respectively.
